# Structures can show the parent of a compound that is named as a salt.
# Tested on: Danio rerio Tg(wt1b:EGFP) embryo, pronephros
# Assay: fraction of imaged embryos annotated as normal kidney; higher = less nephrotoxic; extreme values may be limits of the assay
# Conditions: 25 µM; exposure: 24-48 hpf
# In short: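 Embryos of the Tg(wt1b:EGFP) zebrafish line were dechorionated and held in 12-well plates with 25 μM compound in 0.5% DMSO and 5 mM HEPES-buffered E3 containing 0.003% PTU, from 24 to 48 hpf at 28.5°C. Larvae were then anaesthetised with tricaine, set dorsal side up in agarose-filled 96-well plates, and their pronephroi imaged by widefield fluorescence at 470 nm over 10 z-slices. Each value is the fraction of embryos per treatment placed in the normal-kidney category after manual annotation of maximum projections.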
row,SMILES,fraction of imaged embryos annotated as normal kidney
1,Cc1cccc(C)c1OCC(C)N (stereo not drawn) [Mexiletine hydrochloride],0.917
2,CCCOc1ccccc1-c1nc2[nH]nnc2c(=O)[nH]1 [Zaprinast],0.727
3,CN(C)CCCN1c2ccccc2Sc2ccccc21 [Promazine hydrochloride],0.75
4,CCCCC(=O)N(Cc1ccc(-c2ccccc2-c2nnn[nH]2)cc1)[C@H](C(=O)O)C(C)C [Valsartan],1
5,OCCN1CCN(CCCN2c3ccccc3Sc3ccc(C(F)(F)F)cc32)CC1 [Fluphenazine dihydrochloride],0.833
6,CC(C)C(=O)OCC(=O)[C@@]12O[C@H](C3CCCCC3)O[C@@H]1C[C@H]1[C@@H]3CCC4=CC(=O)C=C[C@]4(C)[C@H]3[C@@H](O)C[C@@]12C [Ciclesonide],0.333
7,Nc1ccc(C(=O)O)c(O)c1 [4-aminosalicylic acid],0.833
8,N=C(N=C(N)N)N1CCOCC1 [Moroxidine hydrochloride],0.75
9,CC1(C)S[C@@H]2[C@H](NC(=O)[C@H](N)c3ccccc3)C(=O)N2[C@H]1C(=O)O [Ampicillin trihydrate],0.917
10,NCCCC[C@H](N[C@@H](CCc1ccccc1)C(=O)O)C(=O)N1CCC[C@H]1C(=O)O [Lisinopril],0.833
11,CNC[C@H](O)[C@@H](O)[C@H](O)[C@H](O)CO [Meglumine],0.909
12,Cc1cc(NS(=O)(=O)c2ccc(N)cc2)no1 [Sulfamethoxazole],0.833
13,Nc1nc2c(ncn2COC(CO)CO)c(=O)[nH]1 [Ganciclovir],0.917
14,Oc1ncnc2[nH]ncc12 [Allopurinol],0.75
15,CN1CCC(=C2c3ccccc3CCc3cccnc32)CC1 [Azatadine maleate],1
16,CC(C)(C)NC(=O)[C@@H]1C[C@@H]2CCCC[C@@H]2CN1C[C@@H](O)[C@H](Cc1ccccc1)NC(=O)[C@H](CC(N)=O)NC(=O)c1ccc2ccccc2n1 [Saquinavir mesylate],0.909
17,NC[C@H]1O[C@H](O[C@H]2[C@H](O[C@@H]3O[C@H](CO)[C@@H](O)[C@H]3O)[C@@H](O)[C@H](N)C[C@@H]2N)[C@H](N)[C@@H](O)[C@@H]1O [Ribostamycin sulfate salt],0.833

row,SMILES,fraction of imaged embryos annotated as normal kidney
1,Cc1cc(CC(=O)O)n(C)c1C(=O)c1ccc(Cl)cc1 [Zomepirac sodium salt],0.273
2,CCSc1ccc2c(c1)N(CCCN1CCN(C)CC1)c1ccccc1S2 [Thiethylperazine dimalate],0.833
3,CCCc1nc2c(C)cc(-c3nc4ccccc4n3C)cc2n1Cc1ccc(-c2ccccc2C(=O)O)cc1 [Telmisartan],0.75
4,CNCCc1ccccn1 [Betahistine mesylate],0.833
5,CCOC(=O)[C@H](CCc1ccccc1)N[C@@H](C)C(=O)N1[C@H](C(=O)O)C[C@@H]2CCC[C@@H]21 [Ramipril],1
6,CC[N+](C)(C)Cc1ccccc1Br [Bretylium tosylate],1
7,Cc1ccc(C(=O)c2ccc(CC(=O)O)n2C)cc1 [Tolmetin sodium salt dihydrate],0.333
8,CN(c1nccc(=O)[nH]1)C1CCN(c2nc3ccccc3n2Cc2ccc(F)cc2)CC1 [Mizolastine],0.917
9,COc1ccc(C(=O)NCc2ccc(OCCN(C)C)cc2)cc1OC [Itopride],0.8
10,NC[C@@H]1O[C@H](O[C@H]2[C@@H](O)[C@H](O[C@@H]3[C@@H](O)[C@H](N)C[C@H](N)[C@H]3O[C@H]3O[C@H](CO)[C@@H](O)[C@H](O)[C@H]3N)O[C@@H]2CO)[C@H](N)[C@@H](O)[C@@H]1O [Paromomycin sulfate],0.75
11,O=P(O)(O)C(O)(Cn1ccnc1)P(=O)(O)O [Zoledronic acid hydrate],1
12,CC12CC3CC(C)(C1)CC(N)(C3)C2 [Memantine Hydrochloride],0.917
13,Cc1ccccc1OCC(O)CO (stereo not drawn) [Mephenesin],0.917
14,COc1cc(N)c(Cl)cc1C(=O)NC1CCN(Cc2ccccc2)CC1 [Clebopride maleate],0.917
15,N=C(N)NC(=O)c1nc(Cl)c(N)nc1N [Amiloride hydrochloride dihydrate],0.583
16,CN(C)C(=O)C(CCN1CCC(O)(c2ccc(Cl)cc2)CC1)(c1ccccc1)c1ccccc1 [Loperamide hydrochloride],0.667

# Source: the supplement of paper PMC7366291
